# Source: PubChem BioAssay (NCATS)
# Values joined by “and” are separate entries in the source; they are usually repeats but may differ in a detail not shown here. Identical values can stand only once. Records with an inconclusive call do not appear. A call without a number means that no potency is given here. Values without a mark were called inactive. Active and inactive are the calls of the source. The call rests on the fitted dose curve; in most records, active means well fitted curve in the direction sought with a large enough effect; inconclusive means small, poorly fitted or top-dose-only effect, or another doubt; inactive means no such curve, though single readings can be large; an effect the other way counts as inactive or inconclusive.
# Tests used:
# [1] = target: Calcium and integrin-binding protein 1 (Homo sapiens) (UniProt Q99828); test: Primary qHTS for Identification of Calcium Integrin Binding Protein 1 (CIB1) Competitor (AID 1508620);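 further: GST tagged CIB1 binding a fluorescein labelled alphaIIb integrin peptide tracer; top concentration of the series differs between compounds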
# Chain of Calcium and integrin-binding protein 1 (Homo sapiens) (Q99828 whole entry, looked up): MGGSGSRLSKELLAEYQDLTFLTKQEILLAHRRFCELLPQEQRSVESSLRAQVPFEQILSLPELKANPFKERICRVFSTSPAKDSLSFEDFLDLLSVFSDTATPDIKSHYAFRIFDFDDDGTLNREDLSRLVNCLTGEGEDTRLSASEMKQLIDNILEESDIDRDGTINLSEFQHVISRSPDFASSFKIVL
# Method in brief: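 CIB1-GST (1 uM final) and compound incubated 15 min at room temperature before adding FITC-alphaIIb peptide tracer (100 nM final). Competition for binding read by fluorescence polarization (ex 480, em 540) after another 15 min at room temperature.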
# [2] = Primary qHTS for inhibitors of nuclear receptor binding SET domain protein 2 (NSD2) in an isogenic RCH-ACV NSD2 p.E1099K mutant (9B) (AID 1645876); further: nearly all actives have a fitted effect of over 70% in size; further: potency means the concentration at half of the fitted maximal effect
# [3] = Primary qHTS for inhibitors of nuclear receptor binding SET domain protein 2 (NSD2) in an RCH-ACV wild type WT cells (2C) (AID 1645877); further: nearly all actives have a fitted effect of over 70% in size; further: potency means the concentration at half of the fitted maximal effect
# [4] = Counterscreen qHTS for small molecule stabilizers of the endoplasmic reticulum resident proteome: GLuc-NoTag assay (AID 1508627);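 further: SH-SY5Y cells given compound then 100 nM thapsigargin to empty ER calcium; series mostly up to about 76 µM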
# Method in brief: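 Luminescence of Gaussia luciferase secreted into the medium (coelenterazine, 0.07x final, unlysed cells) was the read-out. Human SH-SY5Y neuroblastoma cells constitutively secreting untagged GLuc received compound for 19 h, then 100 nM thapsigargin for 4 h.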
# [5] = Cell Viability qHTS for small molecule stabilizers of the endoplasmic reticulum resident proteome (AID 1508629); conditions: cell viability counter-screen, 100 nM thapsigargin for final 4 h;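 further: human SH-SY5Y neuroblastoma cells carrying the GLuc-SERCaMP reporter; compound exposure about 46 h in total before the viability read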
# [6] = Confirmatory qHTS for small molecule stabilizers of the endoplasmic reticulum resident proteome: Secreted ER Calcium Modulated Protein (SERCaMP) assay (AID 1508628); further: potency means the concentration at half of the fitted maximal effect; nearly all actives have a fitted effect of over 40% in size
# Method in brief: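 We seeded SH-SY5Y-GLuc-SERCaMP cells, added compounds (three concentrations in the primary run, eleven up to 76.6 uM in confirmation), incubated 16 h, depleted ER calcium with thapsigargin, and read luciferase 4 h later.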
# [7] = target: Papain (Carica papaya) (UniProt P00784); test: Primary qHTS assay for inhibitors of the protease papain (AID 1645873);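 further: papain turnover of Z-FR-AMC read as the AMC fluorescence gain over 10 min; series mostly up to about 50 µM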
# Chain of Papain (Carica papaya) (P00784 whole entry, looked up): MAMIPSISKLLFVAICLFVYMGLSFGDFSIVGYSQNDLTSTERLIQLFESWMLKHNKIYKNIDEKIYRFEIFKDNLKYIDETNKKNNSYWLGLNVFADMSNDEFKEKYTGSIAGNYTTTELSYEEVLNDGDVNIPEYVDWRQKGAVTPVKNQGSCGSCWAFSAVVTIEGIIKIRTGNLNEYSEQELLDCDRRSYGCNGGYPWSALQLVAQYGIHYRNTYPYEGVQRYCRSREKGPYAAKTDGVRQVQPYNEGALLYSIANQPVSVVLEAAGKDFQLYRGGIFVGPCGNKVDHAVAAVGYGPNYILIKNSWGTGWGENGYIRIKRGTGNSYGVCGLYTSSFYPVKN
# [8] = Primary qHTS for small molecule stabilizers of the endoplasmic reticulum resident proteome: Secreted ER Calcium Modulated Protein (SERCaMP) assay (AID 1508630)
# Method in brief: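 GLuc-SERCaMP-expressing SH-SY5Y cells, pretreated 16 h with compound, are challenged with thapsigargin to empty ER calcium stores; after 4 h, coelenterazine is added directly to the medium and luminescence is imaged.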
smiles,measurement,setting,value
CC(=O)OC1CC(O)C2(C)C(CC(OC(C)=O)C3(C)C2CCC2(C)C(c4ccoc4)C(=O)C4OC423)C1(C)C (stereo unspecified),Potency,[1],inactive
same,Potency,[2],inactive
same,Potency,[3],inactive
C[C@@](O)(COc1ccc(C#N)cc1)C(=O)Nc1ccc(C#N)c(C(F)(F)F)c1,Potency,[1],inactive
same,Potency,[3],inactive
CN1[C@@H]2CC[C@H]1CC(OC(=O)C1C=Nc3ccccc31)C2 (stereo partly specified),Potency,[1],inactive
same,Potency,[2],inactive
same,Potency,[3],inactive
N#C[C@@H](O[C@@H]1O[C@H](CO[C@@H]2O[C@H](CO)[C@@H](O)[C@H](O)[C@H]2O)[C@@H](O)[C@H](O)[C@H]1O)c1ccccc1,Potency,[1],inactive
same,Potency,[2],inactive
same,Potency,[3],inactive
COc1c(C(C)C)cc2c(c1O)[C@@]1(C(=O)O)CCCC(C)(C)C1CC2 (stereo partly specified),Potency,[1],inactive
same,Potency,[2],inactive
same,Potency,[3],inactive
CC(=O)O[C@H]1C[C@@H](OC(C)=O)C(C)(C)C2C[C@@H](O)[C@]3(C)C(CC[C@@]4(C)[C@H](C5=CC(=O)OC5O)C[C@H]5O[C@]543)[C@]21C (stereo partly specified),Potency,[1],inactive
same,Potency,[2],inactive
same,Potency,[3],inactive
COCC1OC(=O)c2coc3c2C1(C)C1=C(C3=O)C2CCC(=O)C2(C)CC1O (stereo unspecified),Potency,[1],inactive
same,Potency,[2],inactive
same,Potency,[3],inactive
O[C@H]1[C@H]2[C@H](O)CCCN2C[C@H]1O,outcome,[4],inactive
same,max response,[5],13.7% and 34.4%
CCN1C[C@]2(OC(=O)c3ccccc3NC(C)=O)CC[C@H](OC)[C@@]34[C@@H]2C[C@@H]([C@@H]13)[C@@]1(O)C[C@H](OC)[C@H]2C[C@@H]4[C@]1(O)[C@H]2OC,Potency,[1],inactive
same,Potency,[2],inactive
same,Potency,[3],inactive
COC1CC(OC2CCC3(C=O)C(CCC4C3CCC3(C)C(C5=CC(=O)OC5)CCC43O)C2)OC(C)C1OC1OC(CO)C(O)C(O)C1O (stereo unspecified),Potency,[1],inactive
same,Potency,[2],85.8 nM (active)
same,Potency,[3],153 nM (active)
CC(CCc1ccc(O)cc1)O[C@@H]1O[C@H](CO[C@H]2OC[C@](O)(CO)[C@H]2O)[C@@H](O)[C@H](O)[C@H]1O (stereo partly specified),Potency,[1],inactive
same,Potency,[2],inactive
same,Potency,[3],inactive
COC(=O)C1(C)CCC(O)C2(C)c3cc(O)c(C(C)C)cc3C(O)C(OC(C)=O)C12 (stereo unspecified),Potency,[1],inactive
same,Potency,[2],inactive
same,Potency,[3],inactive
Oc1ccc2c3c1O[C@H]1c4[nH]c5ccccc5c4C[C@@]4(O)C(C2)N(CC2CC2)CCC314 (stereo partly specified),Potency,[6],12600 nM (active)
same,Potency,[7],inactive
C=C1[C@@H]2CC[C@@]3(C)[C@H](c4ccoc4)OC(=O)C[C@]13O[C@H]1CC(=O)C(C)(C)[C@H](C(OC(C)=O)C(=O)OC)[C@]12C (stereo partly specified),Potency,[1],inactive
same,Potency,[2],inactive
same,Potency,[3],inactive
COC1CC(OC2CCC3(C)C(=CCC4C3CCC3(C)C(C(C)OC5OC(COC6OC(CO)C(O)C(O)C6O)C(O)C(O)C5O)CCC43O)C2)OC(C)C1OC1OC(C)C(O)C(OC)C1O (stereo unspecified),Potency,[1],inactive
same,outcome,[2],inactive [at 9.23 µM]
same,"activity change, negative = cell killing",[3],0.676% [at 9.23 µM]
CC1(C)S[C@@H]2[C@H](N)C(=O)N2[C@H]1C(=O)O,outcome,[8],inactive
CCN1CC2(COC)C3[C@@H](OC)C4C1C3(C1C[C@]3(O)[C@H](OC(=O)c5ccccc5)C1[C@]4(OC(C)=O)[C@@H](O)[C@@H]3OC)[C@H](OC)C[C@H]2O (stereo partly specified),Potency,[1],inactive
same,Potency,[2],inactive
same,Potency,[3],inactive
C=CCN1CC[C@]23c4c5ccc(O)c4O[C@@H]2/C(=N/N=C2\CC[C@@]4(O)C6Cc7ccc(O)c8c7[C@@]4(CCN6CC=C)[C@@H]2O8)CC[C@@]3(O)C1C5,outcome,[8],inactive
CN(C)CCc1c[nH]c2ccc(CN3CCN(C)S3(=O)=O)cc12,Potency,[1],inactive
same,Potency,[2],inactive
same,Potency,[3],inactive
COC(=O)C1(C)CCC(=O)C2(C)c3c(O)cc(C(C)C)cc3C(O)C(OC(C)=O)C12 (stereo unspecified),Potency,[1],inactive
same,Potency,[2],inactive
same,Potency,[3],inactive
Clc1ccc(N2C[C@H]3CC[C@@H](C2)N3)nn1,Potency,[1],inactive
same,Potency,[2],inactive
same,Potency,[3],inactive
CC(C)=C1CC[C@]23CO[C@H](C2)[C@@](O)(C(=O)O)CCC13 (stereo partly specified),Potency,[1],inactive
same,Potency,[2],inactive
same,Potency,[3],inactive
C[C@H]1C(=O)O[C@H]2[C@H](O)[C@]34C5OC(=O)[C@]3(O[C@@H]3OC(=O)[C@H](O)C34[C@H](C(C)(C)C)[C@H]5O)C12O (stereo partly specified),Potency,[1],inactive
same,Potency,[2],inactive
same,Potency,[3],inactive
CC(=O)OC1CC(O)C(C)(C)C2CC(OC(C)=O)C3(C)C(CCC4(C)C(c5ccoc5)C(=O)C5OC543)C12C (stereo unspecified),Potency,[1],inactive
same,Potency,[2],inactive
same,Potency,[3],inactive
CO[C@H]1[C@H](O)[C@H](O[C@H]2CC[C@]3(C)C4CC[C@]5(C)[C@H](C6=CC(=O)OC6)CC[C@]5(O)C4CC[C@@H]3C2)O[C@@H](C)[C@@H]1O (stereo partly specified),Potency,[1],inactive
same,Potency,[2],22.4 nM (active)
same,Potency,[3],28.2 nM (active)
CN1C(=O)c2ccccc2NC(=O)C1Cc1ccccc1 (stereo unspecified),Potency,[1],inactive
same,Potency,[2],inactive
same,Potency,[3],inactive
